Results reported in PubChem BioAssay AID1159580 (chemical genetic matrix, 2015).
About 2,000 (36%) of roughly 5,500 compounds were called active. Not shown: some 18% with an inconclusive outcome. Rule as the data show it: active = normalized growth mostly below about 0.91 (no sharp cut-off); inconclusive = no clear call, values can overlap the other calls; inactive = mostly above about 0.92. This is one part of the list.

Assay: chemical genetic growth profiling, strain panel (AID 1159580);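 also: tested at 20 µM; growth read once vehicle control cultures reached saturation at 30 °C; 1 = growth at the plate median or of vehicle wells; lower values mean less growth of the strain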
Settings: growth OD

Measured: normalized growth

CN(C)CCN(Cc1ccccc1)c1ccccn1
inactive: S. cerevisiae deletion strains, locus YJR075W, strain HOC1, stronger effect = lower value 1.01 | S. cerevisiae deletion strains, locus YKL009W, strain mrt4, stronger effect = lower value 0.993 | S. cerevisiae deletion strains, locus YKL068W, stronger effect = lower value 0.969 | S. cerevisiae deletion strains, locus YKL085W, strain MDH1 (second series), stronger effect = lower value 0.978 | S. cerevisiae deletion strains, locus YKL085W, strain MDH1, stronger effect = lower value 0.978 | S. cerevisiae deletion strains, locus YKL160W, strain elf1, stronger effect = lower value 1.03 | S. cerevisiae deletion strains, locus YKL190W, strain CNB1, stronger effect = lower value 0.983 | S. cerevisiae deletion strains, locus YKR001C, strain vps1, stronger effect = lower value 0.994 | S. cerevisiae deletion strains, locus YKR026C, strain gcn3, stronger effect = lower value 1 | S. cerevisiae deletion strains, locus YKR091W, strain srl3, stronger effect = lower value 1.01 | S. cerevisiae deletion strains, locus YLL001W, strain dnm1, stronger effect = lower value 1.04 | S. cerevisiae deletion strains, locus YLL026W, stronger effect = lower value 1.02 | S. cerevisiae deletion strains, locus YLL041C, strain sdh2, stronger effect = lower value 1.01 | S. cerevisiae deletion strains, locus YLR027C, strain aat2, stronger effect = lower value 1.01 | S. cerevisiae deletion strains, locus YLR039C, strain RIC1, stronger effect = lower value 0.966 | S. cerevisiae deletion strains, locus YLR058C, strain SHM2, stronger effect = lower value 0.999 | S. cerevisiae deletion strains, locus YLR102C, strain apc9, stronger effect = lower value 0.986 | S. cerevisiae deletion strains, locus YLR113W, strain HOG1, stronger effect = lower value 0.909 | S. cerevisiae deletion strains, locus YLR221C, strain rsa3, stronger effect = lower value 0.988 | S. cerevisiae deletion strains, locus YLR258W, strain gsy2, stronger effect = lower value 1.01 | S. cerevisiae deletion strains, locus YLR262C, strain YPT6 (second series), stronger effect = lower value 1.02 | S. cerevisiae deletion strains, locus YLR262C, strain YPT6, stronger effect = lower value 1.01 | S. cerevisiae deletion strains, locus YLR268W, strain sec22, stronger effect = lower value 0.985 | S. cerevisiae deletion strains, locus YLR320W, strain mms22, stronger effect = lower value 1.01 | S. cerevisiae deletion strains, locus YLR330W, strain CHS5, stronger effect = lower value 0.999 | S. cerevisiae deletion strains, locus YLR342W, strain FKS1 (second series), stronger effect = lower value 1.04 | S. cerevisiae deletion strains, locus YLR342W, strain FKS1, stronger effect = lower value 1.02 | S. cerevisiae deletion strains, locus YLR357W, strain rsc2, stronger effect = lower value 1.03 | S. cerevisiae deletion strains, locus YLR370C, strain arc18, stronger effect = lower value 1.03 | S. cerevisiae deletion strains, locus YLR371W, strain rom2, stronger effect = lower value 0.976 | S. cerevisiae deletion strains, locus YLR384C, strain iki3, stronger effect = lower value 1.01 | S. cerevisiae deletion strains, locus YLR418C, strain cdc73, stronger effect = lower value 1.02 | S. cerevisiae deletion strains, locus YML016C, strain PPZ1, stronger effect = lower value 1.01 | S. cerevisiae deletion strains, locus YML032C, strain rad52, stronger effect = lower value 0.978 | S. cerevisiae deletion strains, locus YML120C, strain ndi1, stronger effect = lower value 1.02 | S. cerevisiae deletion strains, locus YML124C, strain tub3, stronger effect = lower value 0.988 | S. cerevisiae deletion strains, locus YMR058W, strain fet3, stronger effect = lower value 1.02 | S. cerevisiae deletion strains, locus YMR078C, strain ctf18, stronger effect = lower value 0.988 | S. cerevisiae deletion strains, locus YMR125W, strain sto1, stronger effect = lower value 1.02 | S. cerevisiae deletion strains, locus YMR129W, stronger effect = lower value 1 | S. cerevisiae deletion strains, locus YMR205C, strain PFK2, stronger effect = lower value 1.04 | S. cerevisiae deletion strains, locus YMR223W, strain ubp8, stronger effect = lower value 1.02 | S. cerevisiae deletion strains, locus YMR231W, strain pep5, stronger effect = lower value 1 | S. cerevisiae deletion strains, locus YMR263W, strain SAP30, stronger effect = lower value 0.976 | S. cerevisiae deletion strains, locus YMR307W, strain GAS1, stronger effect = lower value 1.06 | S. cerevisiae deletion strains, locus YNL067W, strain RPL9B, stronger effect = lower value 0.985 | S. cerevisiae deletion strains, locus YNL071W, strain lat1, stronger effect = lower value 1.01 | S. cerevisiae deletion strains, locus YNL128W, strain TEP1, stronger effect = lower value 0.987 | S. cerevisiae deletion strains, locus YNL153C, strain GIM3, stronger effect = lower value 0.995 | S. cerevisiae deletion strains, locus YNL183C, strain NPR1, stronger effect = lower value 0.942 | S. cerevisiae deletion strains, locus YNL209W, strain ssb2, stronger effect = lower value 1 | S. cerevisiae deletion strains, locus YNL233W, strain BNI4, stronger effect = lower value 1.01 | S. cerevisiae deletion strains, locus YNL248C, strain rpa49, stronger effect = lower value 1 | S. cerevisiae deletion strains, locus YNL250W, strain rad50, stronger effect = lower value 0.96 | S. cerevisiae deletion strains, locus YNL271C, strain bni1, stronger effect = lower value 0.953 | S. cerevisiae deletion strains, locus YNL298W, strain CLA4, stronger effect = lower value 0.994 | S. cerevisiae deletion strains, locus YNL307C, strain MCK1, stronger effect = lower value 0.989 | S. cerevisiae deletion strains, locus YNL322C, strain KRE1 (second series), stronger effect = lower value 1.02 | S. cerevisiae deletion strains, locus YNL322C, strain KRE1, stronger effect = lower value 0.987 | S. cerevisiae deletion strains, locus YNR049C, strain mso1, stronger effect = lower value 1.02 | S. cerevisiae deletion strains, locus YNR052C, strain pop2, stronger effect = lower value 0.986 | S. cerevisiae deletion strains, locus YOL006C, strain TOP1, stronger effect = lower value 1 | S. cerevisiae deletion strains, locus YOL012C, strain htz1 1.43 | S. cerevisiae deletion strains, locus YOL147C, strain pex11, stronger effect = lower value 0.978 | S. cerevisiae deletion strains, locus YOR001W, strain rrp6, stronger effect = lower value 1.04 | S. cerevisiae deletion strains, locus YOR061W, strain CKA2, stronger effect = lower value 0.996 | S. cerevisiae deletion strains, locus YOR069W, strain VPS5, stronger effect = lower value 1 | S. cerevisiae deletion strains, locus YOR070C, strain gyp1, stronger effect = lower value 0.999 | S. cerevisiae deletion strains, locus YOR080W, strain dia2, stronger effect = lower value 1.02 | S. cerevisiae deletion strains, locus YOR083W, strain WHI5, stronger effect = lower value 1.01 | S. cerevisiae deletion strains, locus YOR106W, strain vam3, stronger effect = lower value 1.05 | S. cerevisiae deletion strains, locus YOR136W, strain idh2, stronger effect = lower value 0.997 | S. cerevisiae deletion strains, locus YOR144C, strain elg1, stronger effect = lower value 0.98 | S. cerevisiae deletion strains, locus YOR184W, strain ser1, stronger effect = lower value 1 | S. cerevisiae deletion strains, locus YOR231W, strain MKK1, stronger effect = lower value 0.959 | S. cerevisiae deletion strains, locus YOR265W, strain rbl2, stronger effect = lower value 1 | S. cerevisiae deletion strains, locus YOR270C, strain vph1, stronger effect = lower value 1.02 | S. cerevisiae deletion strains, locus YOR290C, strain snf2, stronger effect = lower value 0.985 | S. cerevisiae deletion strains, locus YOR316C, strain cot1, stronger effect = lower value 0.991 | S. cerevisiae deletion strains, locus YPL051W, strain arl3, stronger effect = lower value 1.02 | S. cerevisiae deletion strains, locus YPL055C, strain LGE1, stronger effect = lower value 1.04 | S. cerevisiae deletion strains, locus YPL078C, strain atp4, stronger effect = lower value 1.04 | S. cerevisiae deletion strains, locus YPL106C, strain sse1, stronger effect = lower value 1.02 | S. cerevisiae deletion strains, locus YPL240C, strain hsp82, stronger effect = lower value 1.01 | S. cerevisiae deletion strains, locus YPL241C, strain CIN2, stronger effect = lower value 0.992 | S. cerevisiae deletion strains, locus YPL256C, strain CLN2, stronger effect = lower value 0.974 | S. cerevisiae deletion strains, locus YPR119W, strain clb2, stronger effect = lower value 0.988 | S. cerevisiae deletion strains, locus YPR141C, strain kar3, stronger effect = lower value 0.965 | S. cerevisiae deletion strains, locus YPR163C, strain tif3, stronger effect = lower value 0.982 | S. cerevisiae deletion strains, locus YPR167C, strain met16, stronger effect = lower value 0.973 | S. cerevisiae deletion strains, strain wtn01, stronger effect = lower value 0.989 | S. cerevisiae strains, strain wild type, stronger effect = lower value 0.999
